Publication PMC12864922, “TDP-43 directly inhibits mRNA accumulation in neurites through modulation of mRNA stability”
Over roughly 9,900 sequences, “r (bound/input frequency ratio)” has its median near 0.7; the highest 2% begin near 6.5. The full list was thinned out, with the highest values kept by preference.

B1: ENSMUSG00000058297.456|Spock2 (ssRNA)
RNA: GGGAGUUCUACAGUCCGACGAUCGCUUCGAUAUCCGCAUGCUAUCACACAGGUCAGAUUAUUGUCGGUCCUGCGGGCCUCAUCCUUGAAUAAGCUGCCUGCCCAGUUCCUCCAUCCGUGUUCCUGCCUGCUCCCGUUCCCUUGUUGCGGGCAGGAGAGGUAGGGCUGUGUUGGAAAGAGUUCAACCAAAUUACGGCAGCACCACAUCUUGCCGAGCCCUGGAGCUGCCCUACUAAGAGCCUCCUUAGCCCUGGGUGCUGGGAAGGAUGGUGUACGUUGGGGAAGUUUGAGGUUGGAGAGAGUACUCUUGCGGUCGCACUAGUGUGGAAUUCUCGGGUGUCAAGG
B2: ENSMUSG00000029028.209|Lrrc47 (ssRNA)
RNA: GGGAGUUCUACAGUCCGACGAUCGCUUCGAUAUCCGCAUGCUACAGCAGCUGCACAGAGGACUUGGUGGCCCCGUGCCUUGCCAUCUGGCUGAGAAGAGAACCAGACCCUCAGCCUUCCCCCUCGACACCUUCUCGUUGGUGACCUCUGACCUUAAAGGACCAUUUCUACCUUCUGUAAAAGAACACCUGUUUGGGGUUGCGUGCGGCUUUCAUCCUAAGGCCGUGCGAGAGCCGUUAGCUGUCAGAACUAGUGAAGCUCCAGGCUCCUCGUGGCAGACCCUGGACAACGCUGGUAGCUGUUCCUCUUGCGGUCGCACUAGUGUGGAAUUCUCGGGUGUCAAGG
B3: ENSMUSG00000029636.505|Wasf3|28:32 (ssRNA)
RNA: GGGAGUUCUACAGUCCGACGAUCGCUUCGAUAUCCGCAUGCUAAUCAUUUAUGAGCAUAGGAUGAUGAGGCACACAAAGCUUUGUAAUAUUUUCAGCAGAAAUGCGUGAUACAUUUGAAUCCAUUGAGGUCUGGAGGGAGGGUAUCAGCCAGAGUAGCAAGGCGGUUUUGUUUAUUUGUUUGUUUUUUUGUUUGUUUGUUUUAUGAAGGAGAGUAUCUGUUAUCUUGCAGUAUUAUCAAUGCAGUUGUAAAUUGAAUCUAAAGUGGUAUUUAAAACUGUCAAACAAUUUUUAAUCUGUUUGUACUCUUGCGGUCGCACUAGUGUGGAAUUCUCGGGUGUCAAGG
B4: ENSMUSG00000031028.267|Tub (ssRNA)
RNA: GGGAGUUCUACAGUCCGACGAUCGCUUCGAUAUCCGCAUGCUAUGCUUUGAAAUAGAUAUGUUUGGAAACGCUAAGUAGAAGUUUAAAAAGUAGAGUCAUGUAGAGUCAUGCUUUGAAUAUGUGGGUCAUGCUUUAGAUAUGAAGAGGCUAUGCAGGUAAGGAGGCUGGAUUGAUGUAAAUGGAAGUAGUACUUUAAGAAAGCUCUAGAUUUCCCAGGUUGGACACUCGACGAAAGGCACACCUGCUGCAGCAGGUUCUGACACACCUGAGCCAUACAUUGCCAUCAGAGAACCCUCAGCGAGCUCUUGCGGUCGCACUAGUGUGGAAUUCUCGGGUGUCAAGG
B5: ENSMUSG00000043670.108|Diras1 (ssRNA)
RNA: GGGAGUUCUACAGUCCGACGAUCGCUUCGAUAUCCGCAUGCUACUUUCACCUGAUCCUGUCCUUUCCCCGUGACCUCUGACCUGUGGCCUUCCCUGGGUCCAGAACACCCCUGUCCUCUCCUGUCUGCACACCAGGGUGGAUGGGCCCGAGGGCUGGGCCUCAGGCACCAGGCAAUAAACACAGGGCCUGCAGCAAUGCCCUGGCCACCCCGAGUACCACCUCUGGAAUAGCAGACGCCCACAGCACAAGCCCAGGACUGUCCCUUCAGGGGAGGCACACUGGAACCCUGAACUUGGAGUGUGCUCUUGCGGUCGCACUAGUGUGGAAUUCUCGGGUGUCAAGG
B6: ENSMUSG00000061578.1206|Ksr2 (ssRNA)
RNA: GGGAGUUCUACAGUCCGACGAUCGCUUCGAUAUCCGCAUGCUAUAUGGACACACUAGAAAGCCCAUCCUAGGUCUUUCCAUGGUCUCUCACACCCCUGUCCCCGUCCCCUCCACCCCCCGGCAGCAUGCUUCACUCUAUGAAUGAGCCGCUGGGAUAUUGACAUGGAGAUGUGUUGAUGGAAAAAGCCUCCACACCCAACAUAACUCUCCAGAGAGAUAUUGAAAGUGAUGGGCAGAGAGUCUGACAAUGACCCAGGGGUCAUUGUGAGUCCUAGGCUGAAUCUGUAAUGGGGUCCAAAGUGCCUCUUGCGGUCGCACUAGUGUGGAAUUCUCGGGUGUCAAGG
B7: ENSMUSG00000022095.184|Fam160b2 (ssRNA)
RNA: GGGAGUUCUACAGUCCGACGAUCGCUUCGAUAUCCGCAUGCUACAGGCAUUACCUCACAACAGGCCUGCAGUUGUUGGCUUCCCUCCUGGGCAAGGAGGAGCAGGCCAGAGCCCCUUUUGCUUCCUUUUCCUGCCCAUGCCACCUCUCGAAGCCGGGCACAGGUUGCCAGGAGGUGACAUGAAAGAGGAGGAAACUCCAUGACCUCUACAUCCCCCGCAGUCCUCCCAGCGGGGGAGGACUUCUCUGCUGCUCCGAAGAACAUCAUGCACUCCUGUGUGUGUGUGUGAGUGUGUGUGUGUGUGCUCUUGCGGUCGCACUAGUGUGGAAUUCUCGGGUGUCAAGG
B8: ENSMUSG00000022095.183|Fam160b2 (ssRNA)
RNA: GGGAGUUCUACAGUCCGACGAUCGCUUCGAUAUCCGCAUGCUACGGCGCCAGGCAUUACCUCACAACAGGCCUGCAGUUGUUGGCUUCCCUCCUGGGCAAGGAGGAGCAGGCCAGAGCCCCUUUUGCUUCCUUUUCCUGCCCAUGCCACCUCUCGAAGCCGGGCACAGGUUGCCAGGAGGUGACAUGAAAGAGGAGGAAACUCCAUGACCUCUACAUCCCCCGCAGUCCUCCCAGCGGGGGAGGACUUCUCUGCUGCUCCGAAGAACAUCAUGCACUCCUGUGUGUGUGUGUGAGUGUGUGUGCUCUUGCGGUCGCACUAGUGUGGAAUUCUCGGGUGUCAAGG

molecular target: TDP-43 (Homo sapiens, UniProt Q13148 1-414); experiment: RNA Bind-n-Seq with designed 260-mer pool; 25 mM Tris-HCl, 150 mM KCl, 3 mM MgCl2, BSA (printed 500 mg/mL), 20 units/mL SUPERase IN; pH not stated; 500 nM RNA pool, 1 h, 4 C; TDP-43 5, 50, 500 nM; high values mean tight binding; conditions: protein: recombinant; tags: SBP (GST cleaved off with PreScission; pGEX-GST-SBP)
Sequence (Q13148 whole entry): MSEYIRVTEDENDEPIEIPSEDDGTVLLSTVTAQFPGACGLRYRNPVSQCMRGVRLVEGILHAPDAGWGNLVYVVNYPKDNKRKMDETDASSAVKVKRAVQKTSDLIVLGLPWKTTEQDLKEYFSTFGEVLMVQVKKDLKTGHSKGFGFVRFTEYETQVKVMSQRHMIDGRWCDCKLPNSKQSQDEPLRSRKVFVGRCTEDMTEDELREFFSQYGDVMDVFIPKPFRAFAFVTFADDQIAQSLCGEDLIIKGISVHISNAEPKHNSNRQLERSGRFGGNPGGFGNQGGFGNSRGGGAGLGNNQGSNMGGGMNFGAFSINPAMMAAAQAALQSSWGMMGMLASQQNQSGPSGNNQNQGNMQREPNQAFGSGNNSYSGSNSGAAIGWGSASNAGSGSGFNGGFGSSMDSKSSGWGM
Summary of the method: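 The incubation lasted 1 h at 4 °C and used 500 nM of an in vitro-transcribed 260-nt 3′ UTR oligo pool with recombinant SBP-tagged TDP-43 at 5, 50 or 500 nM immobilized on streptavidin beads. It took place in 25 mM Tris-HCl, 150 mM KCl, 3 mM MgCl2, BSA and SUPERase IN. Bound RNA was washed, eluted with biotin, converted to cDNA, PCR-amplified and sequenced to give R, each oligo's normalized abundance in the bound sample divided by that in input. Two independent protein batches provided the duplicates.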

| Binder | binding signal |
| --- | --- |
| B1 | 0.782 R (bound/input frequency ratio) |
| B2 | 0.424 R (bound/input frequency ratio) |
| B3 | 0.502 R (bound/input frequency ratio) |
| B4 | 2.93 R (bound/input frequency ratio) |
| B5 | 1.22 R (bound/input frequency ratio) |
| B6 | 0.481 R (bound/input frequency ratio) |
| B7 | 3.46 R (bound/input frequency ratio) |
| B8 | 1.73 R (bound/input frequency ratio) |
